# Out of some 4,300 compounds screened, about 3,000 (70%) were called active.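 Rule for the calls: active = inhibition above a per-plate cutoff, the mean inhibition of sample wells plus 3 SD (cut at about 35% in these data); inactive = the rest.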 The set was probably picked from earlier hits. Only a sample is shown.
# Assay: small molecules binding CAG repeat RNA – biochemical, fluorescence, confirmation (AID 652065);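 note: loss of TO-PRO-1 fluorescence as compound displaces dye from 1x1 AA loop RNA; 0% = DMSO only wells and 100% = 100 µM mitoxantrone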
# Settings: r(CAG) RNA repeat, TO-PRO-1 dye displacement fluorescence; at 3 µM; stronger effect = higher value
row,SMILES,inhibition
1,N#Cc1c(-c2ccccc2)nc(SCc2ccc([N+](=O)[O-])cc2)[nH]c1=O,58.7% (active)
2,COC(=O)c1c(NC(=O)C2CC(C)=C(C)CC2C(=O)O)sc2c1CCCCC2 (stereo not drawn),66.4% (active)
3,CCc1ccc(OC(C)C(=O)Nc2ccc(S(=O)(=O)Nc3cc(C)on3)cc2)cc1 (stereo not drawn),26.1% (inactive)
4,Cc1cc(NS(=O)(=O)c2ccc(NC(=O)CSc3nnc(SCc4ccc(F)cc4)s3)cc2)nc(C)n1,45% (active)
5,CCc1nnc(NS(=O)(=O)c2ccc(N=Cc3c(C)[nH]n(-c4ccc(C)cc4)c3=O)cc2)s1,69.2% (active)
6,COc1cc2ccccc2cc1C(=O)Nc1ccc(S(=O)(=O)Nc2cc(C)on2)cc1,58.8% (active)
7,COc1cc(OC)c(S(=O)(=O)Nc2ccccc2C(=O)O)cc1S(=O)(=O)Nc1ccccc1C(=O)O,39.9% (active)
8,O=C1CC(c2ccccc2)=NN1c1ccc([N+](=O)[O-])cc1,23.7% (inactive)
9,Cc1ccc(OCCC(=O)Nc2ccc(S(=O)(=O)Nc3nccs3)cc2)cc1,35% (active)
10,COc1ccc(OCC(=O)Nc2nnc(-c3ccco3)s2)cc1,12.6% (inactive)
11,CC(=O)Nc1ccc(S(=O)(=O)Nc2nc(-c3ccc(C(C)(C)C)cc3)cs2)cc1,67.6% (active)
12,CCCCC[C@@H]1C=C(C(=O)O)[C@H](c2ccc(C#N)cc2)N1S(=O)(=O)c1ccc(C)cc1,55.7% (active)
13,Cc1c(CCC(=O)N[C@@H](CC(C)C)C(=O)O)c(=O)oc2c(C)c3oc4c(c3cc12)CCCC4,48.4% (active)
14,Cc1cccc(OCC(=O)Nc2ccc(C(=O)O)cc2NC(=O)COc2cccc(C)c2)c1,44.8% (active)
15,Cc1cc(Br)cn2c(Cc3cccc(F)c3)c(-c3cccc(Br)c3)nc12,4.39% (inactive)
16,COc1ccc(-c2cc(C(=O)NC(Cc3c[nH]c4ccccc34)C(=O)O)c(C)o2)cc1OC (stereo not drawn),61.4% (active)
17,O=C(O)c1cccc(NC(=O)c2cc(-c3cccc(Cl)c3)nc3ccccc23)c1,46.1% (active)
18,O=C(CCCN1C(=O)/C(=C\c2ccco2)SC1=S)Nc1cccc2ccccc12,17% (inactive)
19,O=c1oc(-c2ccccc2NS(=O)(=O)c2ccc(Cl)cc2)nc2ccccc12,17.2% (inactive)
20,O=C(N/N=C/c1cc(Cl)cc([N+](=O)[O-])c1O)C(O)(c1ccccc1)c1ccccc1,52.6% (active)
21,Cc1ccc(NC(=O)Nc2nnc(-c3ccncc3)s2)cc1,25.5% (inactive)

row,SMILES,inhibition
1,Cc1c(C)c2c(OCC(=O)N[C@@H](C(=O)O)c3ccccc3)cc3c(c2oc1=O)CCC(C)(C)O3,46.1% (active)
2,N#Cc1c(-c2ccccc2)nc(SCc2cccc(C(F)(F)F)c2)[nH]c1=O,80.3% (active)
3,CCOc1cc(C)ccc1OCc1nnc(SCC(=O)Nc2cccc(C(=O)O)c2)n1-c1ccccc1,41.2% (active)
4,Cc1ccc(N=C2NC(=O)/C(=C/C=C/c3ccco3)S2)cc1C,48.9% (active)
5,Cc1ccc(NC(=S)NNC(=O)CSc2nnc(SCc3ccccc3Cl)s2)cc1,48.4% (active)
6,CC(=O)Nc1ccc(-c2csc(NC(=O)Nc3ccccc3)n2)cc1,23.1% (inactive)
7,CCCOc1ccc(Cn2c(O)cc(=O)[nH]c2=O)cc1,18.4% (inactive)
8,CCc1ccc(N2CC(C(=O)Nc3ccc(S(=O)(=O)Nc4nccs4)cc3)CC2=O)cc1 (stereo not drawn),42% (active)
9,Cc1ccc(-c2nn(-c3ccccc3)cc2/C=C2\SC(=S)N(CCCCCC(=O)O)C2=O)o1,56% (active)
10,O=C(Cc1ccccc1)Nc1ccc(C(=O)Nc2ccccc2C(=O)O)cc1,50.5% (active)
11,COC(=O)c1ccc(COc2ccc(/C=C/C(=O)c3ccc(OC)c(CSCC(=O)O)c3)cc2OC)cc1,66.9% (active)
12,Cc1cc(OC(C)C(=O)Nc2ccc(S(=O)(=O)Nc3onc(C)c3C)cc2)cc(C)c1Cl (stereo not drawn),62.4% (active)
13,Cc1ccc(S(=O)(=O)N2[C@@H](c3ccc(Br)cc3)C(C(=O)O)=C[C@H]2CC2CCCC2)cc1,72.6% (active)
14,O=C(NNC(=S)NC(=O)c1cn(-c2ccccc2)nc1-c1ccccc1)c1ccncc1,54.8% (active)
15,O=[N+]([O-])c1cc(Br)c(O)c(/C=N/Nc2nc3ccccc3s2)c1,94.7% (active)
16,Cc1ccc(C(=O)Oc2coc(CSc3nnc(NC(=O)c4cccs4)s3)cc2=O)cc1C,60.6% (active)
17,O=C(O)c1[nH]c2ccccc2c1C(c1cccc(O)c1)c1c(C(=O)O)[nH]c2ccccc12,38.5% (active)
18,COC(=O)c1sccc1NC(=O)CSc1ccccc1NS(=O)(=O)c1cc(Cl)ccc1Cl,73% (active)
19,Cc1nnc(NC(=O)Nc2ccc(Cl)c(Cl)c2)s1,24.5% (inactive)
20,Oc1c(Cl)cc(Cl)c(Cl)c1Cc1c(O)c(Cl)cc(Cl)c1Cl,91.4% (active)
21,O=C(O)c1ccccc1/C=N/Nc1ccc(S(=O)(=O)Nc2ccc(Cl)cc2)cc1[N+](=O)[O-],63.4% (active)

row,SMILES,inhibition
1,CC(C)(C)C1C/C(=C/c2ccco2)C(=O)/C(=C/c2ccco2)C1 (stereo not drawn),44.2% (active)
2,C=CCn1c(=S)[nH]c2scc(-c3ccco3)c2c1=O,27.3% (inactive)
3,CC1(C(=O)NS(=O)(=O)c2ccccc2)CCN1C(=O)Cc1ccc(-c2ccccc2)cc1 (stereo not drawn),34.1% (inactive)
4,O=C(N[C@@H](Cc1c[nH]c2ccccc12)C(=O)O)OCC1c2ccccc2-c2ccccc21,63.4% (active)
5,O=C(COC(=O)c1ccc(NS(=O)(=O)c2cccs2)cc1O)Nc1ccc(F)cc1,23.1% (inactive)
6,Cc1oc2cc([N+](=O)[O-])c(O)c([N+](=O)[O-])c2c1C(=O)c1ccc(Br)cc1,50.2% (active)
7,COc1ccc(Cc2nnc(SCC(=O)Nc3ccc(C)c(Cl)c3)[nH]c2=O)cc1,62.5% (active)
8,N#CCC(=O)Nc1ccc(C(=O)OCC(=O)Nc2sc3c(c2C#N)CCCC3)cc1,33.2% (inactive)
9,O=C(Nc1nnc(-c2ccccc2)o1)c1cc(-c2cccs2)nc2ccccc12,68.2% (active)
10,CCOC(=O)C1Nc2ccc(C(F)(F)F)cc2C2C=CCC12 (stereo not drawn),18.9% (inactive)
11,COc1cc(C2CC(=O)N3CN(Cc4ccccc4)CSC3=C2C#N)ccc1OCc1ccccc1 (stereo not drawn),25.8% (inactive)
12,N#Cc1ccccc1CN1C(=O)S/C(=C/c2cccn2-c2cccc(C(=O)O)c2)C1=O,63.3% (active)
13,CCOC(=O)c1ccccc1N1C(=O)C2Sc3[nH]c(=O)sc3C(/C=C/c3ccccc3)C2C1=O (stereo not drawn),46.1% (active)
14,CN(C)S(=O)(=O)c1cccc(-c2nn(-c3ccccc3)cc2/C=C2\SC(=S)N(CC(=O)O)C2=O)c1,88.1% (active)
15,CC(=O)Nc1ccc(S(=O)(=O)N(CCc2ccccc2)CC(=O)N/N=C/c2ccc(C(=O)O)cc2)cc1,28.1% (inactive)
16,COc1ccc(S(=O)(=O)NCCc2c[nH]c3ccccc23)cc1OC,0.91% (inactive)
17,CCc1nnc(NS(=O)(=O)c2ccc(NC(=O)c3cccc(OC(F)(F)C(F)F)c3)cc2)s1,56.7% (active)
18,Cc1ccc(S(=O)(=O)N2[C@@H](c3cccc4ccccc34)C(C(=O)O)=C[C@H]2C(C)(C)C)cc1,50.3% (active)
19,Cc1cccc(C)c1NC(=O)C(c1ccc(C(F)(F)F)cc1)n1c(=O)c(-c2ccco2)nc2ccccc21 (stereo not drawn),26.2% (inactive)
20,COc1ccc(Cl)cc1-n1c(=S)sc2c(=O)n(-c3ccc(F)cc3)c(SCC(=O)O)nc21,28.9% (inactive)
21,O=C(O)c1ccc(N/N=C/c2cn(-c3ccccc3)nc2-c2cccs2)cc1,61.1% (active)

row,SMILES,inhibition
1,C=CCNc1nc(N)c(C(=C(C#N)C#N)c2ccccc2)s1,15.9% (inactive)
2,Cc1ccc(C(=O)O)cc1-c1ccc(/C=C2\SC(=O)N(CC(=O)Nc3ccc4c(c3)OCO4)C2=O)o1,85.1% (active)
3,CC1(C(=O)NS(=O)(=O)c2ccc3ccccc3c2)CCN1C(=O)C1(c2ccc(Cl)cc2)CCC1 (stereo not drawn),72% (active)
4,CO/N=C(\C(=O)N[C@@H]1C(=O)N2C(C(=O)O)=C(COC(C)=O)CS[C@H]12)c1csc(N)n1 (stereo in doubt),48.1% (active)
5,Cc1ccc(CNC(=O)C2CCN(S(=O)(=O)c3ccc4nc5c(c(C(=O)O)c4c3)CC(C)CC5)CC2)cc1 (stereo not drawn),36.4% (active)
6,C=C1c2c(Cl)ccc(O)c2C(O)=C2C(=O)[C@]3(O)C(O)=C(C(N)=O)C(=O)[C@@H](N(C)C)[C@@H]3[C@@H](O)C12 (stereo partly drawn),70.9% (active)
7,CCn1cc(C(=O)NCC2COc3ccccc3O2)c2cc(OC)c(OC)cc2c1=O (stereo not drawn),3.06% (inactive)
8,O=C(c1cccnc1)N(c1cc2sc(=O)oc2c2ccccc12)S(=O)(=O)c1ccccc1,57.6% (active)
9,CC(Oc1ccc2ccccc2c1)C(=O)NNC(=S)NC(=O)c1ccco1 (stereo not drawn),42.4% (active)
10,CN(C(=O)COC(=O)c1cc(-c2ccco2)nc2ccccc12)C1CCS(=O)(=O)C1 (stereo not drawn),27.6% (inactive)
11,Cc1cc(/C=N/Nc2ccc([N+](=O)[O-])cn2)c(C)n1-c1cccc(C(=O)O)c1,35% (active)
12,COc1ccc2[nH]c3c(C)c4cc[n+](C)cc4c(C)c3c2c1,47.5% (active)
13,CN1CCN(S(=O)(=O)c2cccc(C(=O)Nc3sccc3C#N)c2)CC1,24.8% (inactive)
14,CC(C)c1nc(SCC(=O)Nc2cccc(C(=O)O)c2)c2c3c(sc2n1)CCCC3,61.1% (active)
15,O=C(Nc1nc(-c2ccco2)c(-c2ccco2)s1)c1ccco1,34.7% (active)
16,Cc1ccc(-n2c(SCC(=O)Nc3ccc(S(=O)(=O)Nc4nccs4)cc3)nnc2-c2cccnc2)cc1,58.8% (active)
17,Cc1ccc(C)c(Cn2nnc3c(=O)[nH]c(C(=O)Nc4ccc(F)cc4)nc32)c1,43.2% (active)
18,Nc1[nH]c(=S)nc2nc(-c3ccccc3)c(-c3ccccc3)nc12,15.6% (inactive)
19,O=c1ccc2c(-c3ccccc3S(=O)(=O)O)c3ccc(O)c(O)c3oc-2c1O,91.4% (active)
20,CSc1ccc(C=Nn2c(-c3ccc(F)cc3)n[nH]c2=S)cc1,41.7% (active)

# Reference: PubChem BioAssay AID652065 (The Scripps Research Institute Molecular Screening Center, 2013)
